Consider 63 molecules from ChEMBL document CHEMBL3988442, “University of Dundee, Small-Polar-MMV Screening Library” (2021).

SMILES strings stand for the structures. Out of some 69,000 compounds screened, about 950 (1.4%) showed an effect of 50% or more. The sample holds strong results, similar compounds and a random draw of the others, so the mix is not that of the screen.

In this assay the test system is Mycobacterium tuberculosis. Briefly: Cornell M. t heat shock assay. Note: in the data most compounds retested in dose-response had high values. In kind it is functional, organism-based. Details: dose or concentration left out as unconfirmed.
For `CN(C)CCOCC1CN(Cc2cccs2)Cc2ccnn2C1.O=C(O)C(F)(F)F.O=C(O)C(F)(F)F.O=C(O)C(F)(F)F` (stereo not drawn), the “Percent Effect” value is given as -22.31%. Turning to `CC(C)C(=O)N1CCC(C)(c2cc(O)[nH]n2)CC1`, the “Percent Effect” value turned out to be 1.922%. In the case of `COc1c(CNC(c2nccn2C)C(C)C)c(C)nn1C` (stereo not drawn), the “Percent Effect” value was 2.612%.

With `CC(C)N1CCC2(C=C(C(=O)NC3CC3)c3ccccc32)CC1.O=C(O)C(F)(F)F`, the “Percent Effect” value is reported as -2.25%.

Consider `Cc1ccc(-c2nc(CN3CCCC(Cn4cncn4)C3)cs2)o1` (stereo not drawn), for which the “Percent Effect” value was found to be 9.33%. For `O=C(O)C(F)(F)F.O=C(c1c[nH]cn1)N1CCC(F)(F)C2(CCN(c3ncccn3)C2)C1` (stereo not drawn), the “Percent Effect” value is reported as -10.36%.

As to `c1ccc(Cc2nc(CNCCn3cccn3)cs2)cc1`, the “Percent Effect” value is 96.34%. As to `Cc1nc(CNCC2CCCN2c2cccnn2)oc1C` (stereo not drawn), the “Percent Effect” value is given as -4.447%. As to `Cc1cc(C(=O)N2CCN(c3nc4c(C(C)C)cccc4s3)CC2)no1`, the “Percent Effect” value is reported as 88.51%.

As for `Cn1c2ncccc2c(=O)n1CC(=O)NCCC1=CCCCC1`, the “Percent Effect” value turned out to be -2.25%.

For `COC1COC2(CCN(Cc3ccc(Cl)cc3)CC2)C1.O=C(O)C(F)(F)F` (stereo not drawn), the “Percent Effect” value was -23.85%.

Consider `CCOc1ncccc1NC(=O)c1cc(C)sc1C`, for which the “Percent Effect” value amounted to 19.66%.

Take `CC(Cn1cccn1)NCc1csc(-c2ccccc2F)n1` (stereo not drawn): the “Percent Effect” value is on record as 54.47%. `O=C(NCc1ccccn1)c1cnc(C2CCCN2)cn1` (stereo not drawn): the “Percent Effect” value is 52.39%. As to `CC(C)CC(=O)N1CC(=O)N(Cc2ccco2)CC(O)C1` (stereo not drawn), the “Percent Effect” value is 14.12%.

Consider `Cc1cnc(C(=O)N2CCCC(c3c(C)c(=O)nc4n3CCC4)C2)cn1.Cl` (stereo not drawn), for which the “Percent Effect” value was -2.984%. Take `Cc1cccc(-c2ncc(CNC(C)Cc3ncccc3C)cn2)c1` (stereo not drawn): the “Percent Effect” value is recorded as 1.404%. Regarding `Cc1ccc(CNC(CN2CCN(C)CC2)c2ccccc2)cc1` (stereo not drawn), the “Percent Effect” value is on record as 5.608%. Turning to `Cl.NC(=O)COc1ccc(CNCc2cc(F)cc(F)c2)cc1`, the “Percent Effect” value is -21.98%. As to `Cc1cc(C[C@@H]2COC[C@H]2NCc2ccc(Cl)c(Cl)c2)on1.O=C(O)CC(O)(CC(=O)O)C(=O)O`, the “Percent Effect” value is listed as -20.39%. With `CC(C)c1nn(C)c(Cl)c1CNCc1ccc2c(c1)OCO2.Cl`, the “Percent Effect” value is on record as 15.25%. Under `COc1ccccc1N1CCN(Cc2ncc(C)c(OC)c2C)CC1=O` stands 18.05%; under `COc1ccc(-c2cc3nn(CC(=O)NC(C)C)c(=O)n3c(C)n2)cc1`, 21.42%; under `Clc1cncc(N2CCCC2c2nnc3n2CCCCC3)n1` (stereo not drawn), -7.126%. Take `CS(=O)(=O)N1C[C@@H]2CC[C@H](C1)N(Cc1ccsc1)C2`: the “Percent Effect” value was determined as 18.67%.

For `COc1ncc(CN(CCN(C)C)Cc2ccc(C)s2)cn1`, the “Percent Effect” value is -3.645%. As to `O=C(O)C(F)(F)F.c1cnc(N2CCO[C@H]3[C@H](OCC4CC4)CC[C@@H]32)nc1`, the “Percent Effect” value is recorded as 10.71%. Consider `CCOc1ccccc1CNC(=O)Cn1ccc2c(C)nn(C)c2c1=O`, for which the “Percent Effect” value is listed as 9.293%. On to `Cc1noc(C)c1CN1C[C@@H]2COC[C@@H](C(=O)N3CCCCO3)[C@@H]2C1.O=C(O)C(F)(F)F`, for which the “Percent Effect” value was -3.514%. As for `COCC(=O)NC1CC2(CCN(CC3CC3)CC2)Oc2ccccc21.O=C(O)C(F)(F)F` (stereo not drawn), the “Percent Effect” value is recorded as -26.45%.

For the molecule `O=C(O)C(F)(F)F.O=C([C@@H]1CCO[C@@H]2CCN(Cc3ccc(F)cc3)C[C@H]21)N1CCCCO1`, the “Percent Effect” value is -25.18%. As for `Cc1nc(C(C)NC(=O)NCc2nccn2CC(C)C)cs1` (stereo not drawn), the figure is 0.1192%. Regarding `O=C(NCCCN1CCCC1=O)c1ccc(-n2ccc3ccccc32)s1`, the “Percent Effect” value was 22.37%. For `Cl.FC(F)(F)c1ccc(-c2cnc(C3CCCN3)cn2)cc1` (stereo not drawn), the “Percent Effect” value is -8.787%. Consider `CC(C)(C)c1ncc(C(=O)NC(C(N)=O)c2ccccc2)s1` (stereo not drawn), for which the “Percent Effect” value came out at -32.92%. Take `CC(c1ccc(F)c(F)c1)N(C)CCS(=O)(=O)CCC(N)=O` (stereo not drawn): the “Percent Effect” value worked out at 53.46%. As for `Cc1cc(-c2cnn(CCNC(=O)c3cnn(C)c3)c2C2CC2)on1`, the figure is -6.591%; as for `CC(Cn1cncc1-c1cnn(Cc2ccccc2)c1)N1CCCCC1.Cl` (stereo not drawn), -9.415%; as for `Fc1ccc(CN2CCCC3(CCN(Cc4ncc[nH]4)C3)C2)cc1F` (stereo not drawn), 0.7553%. As for `CC(C)NC(=O)C1(CC2CC(c3ccc(F)cc3)=NO2)CCNCC1.O=C(O)CC(O)(CC(=O)O)C(=O)O` (stereo not drawn), the “Percent Effect” value is given as -19.28%. With `O=C(CCc1n[nH]c2c1CCCC2)N1C[C@@H]2CC[C@H](C1)N(CC1CC1)C2`, the “Percent Effect” value is on record as 90.59%.

For the molecule `Oc1nc(N2CCCC2)nc2c1CCN(Cc1ccsc1)CC2`, the “Percent Effect” value amounted to -11.88%. `CCOC1COC2(CCN(C(=O)c3cccc(C)n3)CC2)C1.O=C(O)C(F)(F)F` (stereo not drawn): the “Percent Effect” value is 18.32%. Take `Cc1c(NCc2ccccc2C#N)cccc1S(=O)(=O)NC1CC1`: the “Percent Effect” value was determined as 92.24%. On to `CN1C[C@@H]2CN(C(=O)C3CC=CC3)C[C@@H]2C1=O`, for which the “Percent Effect” value was -1.029%. Under `C1CCCN(CC2CCCN(Cc3noc(C4CC4)n3)C2)CC1` (stereo not drawn) stands 7.551%; under `COCCn1c2c(ccc1=O)CC(NCc1cccnc1OC)CC2.O=C(O)C(F)(F)F.O=C(O)C(F)(F)F` (stereo not drawn), 19.47%. As for `Cc1cnc(CNC(=O)[C@@]23CCO[C@@H]2CCN(c2ncccn2)C3)cn1`, the figure is 39.63%. In the case of `CCOCc1cnc2n1CCN(C(=O)c1ccccc1)C2C` (stereo not drawn), the “Percent Effect” value amounted to 53.26%. Consider `COc1ccc(Cn2c(C3CCNCC3)cc3cccnc32)cc1.Cl`, for which the “Percent Effect” value is recorded as 2.964%.

Turning to `Cc1cc(C)n(CC(=O)NC(Cc2ccsc2)c2ccccn2)c(=O)n1.Cl` (stereo not drawn), the “Percent Effect” value worked out at 93.95%. As for `CCOc1cc(CN[C@@H]2COC[C@H]2Cc2cc(C)no2)ccc1O.O=C(O)CC(O)(CC(=O)O)C(=O)O`, the figure is -17.97%; as for `Cc1ccccc1C(=O)N1CCC2(CCCN2CCN(C)C)CC1.O=C(O)C(F)(F)F.O=C(O)C(F)(F)F`, 12.9%. As for `CC1=C(C#N)C(=O)NC(=O)/C1=C\c1c(C)nn(-c2ccc(Cl)cc2)c1O`, the figure is -14.1%; as for `COCC1c2c(cnn2CC2CC2)CCN1Cc1ccsc1.O=C(O)C(F)(F)F.O=C(O)C(F)(F)F` (stereo not drawn), -18.97%. On to `C[C@H](N)Cn1nc(-c2cccs2)oc1=O.Cl`, for which the “Percent Effect” value is given as -14.47%. For the molecule `O=C([C@H]1CCCO1)N1CCc2ncnc(NC3CC3)c2CC1`, the “Percent Effect” value was found to be 65.17%. Consider `CCN1CCC(CNCc2c[nH]nc2C(C)(C)C)C1.Cl` (stereo not drawn), for which the “Percent Effect” value was 48.77%. With `c1ccc(-c2cnc(CN3CCCC3Cn3cccn3)o2)cc1` (stereo not drawn), the “Percent Effect” value was found to be 7.104%. In the case of `Cc1noc(NC(=O)c2ccc(C)c(F)c2)n1`, the “Percent Effect” value was 105.5%.

As to `CCS(=O)(=O)Nc1cnn(Cc2cccc(Cl)c2)c1`, the “Percent Effect” value was 69.75%. In the case of `O=C(O)C(F)(F)F.O=C1COC2(CCN(Cc3ccco3)CC2)CN1`, the “Percent Effect” value was -45.46%.

As to `CC(CCSc1ccccc1)N1CCN(C(=O)c2ccccc2O)CC1` (stereo not drawn), the “Percent Effect” value was 35.88%.
